Assay results from PubChem BioAssay (EPA / NIEHS).
Records with an inconclusive call do not appear. Calls of active or inactive are those of the source. The calls were made as follows: active = hit-call score of the fitted dose curve at least 0.9, where 1 is the maximum; inconclusive = response in the unintended direction; inactive = score below 0.9.

Experiments:
[1] = TOX21_p53_BLA_p2_viability: Viability Assessment in the Tox21 HCT-116 p53 Agonism Beta-lactamase Assay, Phase 2 (AID 2283591);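 also: compound exposure lasted 16 h at 37 °C; actives lower the ATP signal meaning cytotoxicity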
How it was run: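 HCT-116 p53-bla cells (4000/well) rested 5 h at 37C, then received compounds in DMSO (217-fold dilution) for 16 h at 37C, 5% CO2. After the CCF4 read, CellTiter-Glo was added; ATP luminescence was read after 30 min at room temperature.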

[2] = molecular target: Cellular tumor antigen p53 (Homo sapiens) (UniProt P04637); assay: TOX21_p53_BLA_p2_ratio: Tox21 HCT-116 p53 Agonism Beta-lactamase Assay, Ratio, Phase 2 (AID 2283592)
How it was run: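 Cleaved-to-uncleaved substrate ratio (460 vs 530 nm) measured in HCT116 cells with an inducible beta-lactamase reporter linked to p53 activity. Compounds incubated 16 h at 37C before 2 h room-temperature CCF4-AM loading.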

[3] = TOX21_p53_BLA_p3_viability: Viability Assessment in the Tox21 HCT-116 p53 Agonism Beta-lactamase Assay, Phase 3 (AID 2283593);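 also: cells exposed to compound for 16 h before reading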
How it was run: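 HCT-116 cells (4000/well) rested 5 h at 37C, then got DMSO compounds by pin tool (217-fold dilution) for 16 h at 37C, 5% CO2. After the bla read, CellTiter-Glo was added and luminescence read at 30 min, room temperature.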

[4] = molecular target: Cellular tumor antigen p53 (Homo sapiens) (UniProt P04637); assay: TOX21_p53_BLA_p5_ratio: Tox21 HCT-116 p53 Agonism Beta-lactamase Assay, Ratio, Phase 5 (AID 2283599)
How it was run: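 HCT-116 cells carrying a p53-inducible beta-lactamase reporter were seeded at 4000 cells/well and dosed after 5 h with compound in DMSO (217-fold dilution). After 16 h at 37C, CCF4-AM substrate was added for 2 h, and the 460/530 nm emission ratio was scored as gain-of-signal versus DMSO.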

[5] = TOX21_p53_BLA_p5_viability: Viability Assessment in the Tox21 HCT-116 p53 Agonism Beta-lactamase Assay, Phase 5 (AID 2283600)
How it was run: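 Viability is taken from cellular ATP content, measured by luciferase luminescence in the same wells after the beta-lactamase ratio read. Cells are seeded at 4000 per well and exposed to DMSO-dissolved compounds, diluted 217-fold, for 16 h.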

[6] = molecular target: Cellular tumor antigen p53 (Homo sapiens) (UniProt P04637); assay: TOX21_p53_BLA_p4_ratio: Tox21 HCT-116 p53 Agonism Beta-lactamase Assay, Ratio, Phase 4 (AID 2283601)
How it was run: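 HCT116 cells carrying an inducible beta-lactamase reporter were plated at 4000 cells/well, rested 5 h, then exposed to compounds in DMSO (217-fold dilution) for 16 h at 37C. CCF4-AM substrate was loaded 2 h at room temperature; 460/530 nm emission ratio scored gain-of-signal versus DMSO.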

[7] = molecular target: Cellular tumor antigen p53 (Homo sapiens) (UniProt P04637); assay: TOX21_p53_BLA_p3_ratio: Tox21 HCT-116 p53 Agonism Beta-lactamase Assay, Ratio, Phase 3 (AID 2283596)
How it was run: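 Cells were seeded at 4000/well, rested 5 h at 37C, then dosed with DMSO compound solutions (217-fold dilution) for 16 h. CCF4-AM substrate was loaded for 2 h at room temperature, and the 460/530 nm emission ratio was fitted for gain of signal versus DMSO.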

[8] = TOX21_p53_BLA_p4_viability: Viability Assessment in the Tox21 HCT-116 p53 Agonism Beta-lactamase Assay, Phase 4 (AID 2283597);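 also: hits lower the luminescence signal meaning cytotoxicity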
How it was run: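 Viability is taken as cellular ATP: after 16 h compound exposure of HCT116 cells and a 2 h room-temperature CCF4-AM substrate step, CellTiter-Glo reagent is added and luminescence is measured 30 min later.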

Measured: outcome

Cellular tumor antigen p53 (Homo sapiens), sequence (P04637 whole entry, looked up): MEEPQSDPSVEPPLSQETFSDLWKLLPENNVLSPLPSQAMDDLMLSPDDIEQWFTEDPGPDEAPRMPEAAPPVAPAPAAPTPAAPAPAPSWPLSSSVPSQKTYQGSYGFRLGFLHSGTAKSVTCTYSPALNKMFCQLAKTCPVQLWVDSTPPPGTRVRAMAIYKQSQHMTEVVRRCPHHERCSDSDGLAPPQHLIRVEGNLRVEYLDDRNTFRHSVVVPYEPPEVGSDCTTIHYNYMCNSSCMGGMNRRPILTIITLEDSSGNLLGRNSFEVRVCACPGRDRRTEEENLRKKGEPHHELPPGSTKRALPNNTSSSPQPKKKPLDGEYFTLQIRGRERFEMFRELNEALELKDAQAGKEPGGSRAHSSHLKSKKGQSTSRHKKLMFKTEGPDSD

Cc1[nH]cnc1CN1CCc2c(c3ccccc3n2C)C1=O
not listed: [7] | [8]
inactive: all other assays above

NS(=O)(=O)c1cc2c(cc1C(F)(F)F)NCNS2(=O)=O
not listed: [3] | [6]
inactive: all other assays above

O=C(O)CCC(=O)c1ccc(-c2ccccc2)cc1
not listed: [3] | [6]
inactive: all other assays above

CCCCNCCCC
not listed: [3] | [6]
inactive: all other assays above

CCOC(=O)[C@H](CCc1ccccc1)N[C@H]1CS[C@H](c2cccs2)CN(CC(=O)O)C1=O
inactive: [1] | [2] | [7]

CC(=O)OCC(=O)[C@@]12OC3(CCCC3)O[C@@H]1C[C@H]1[C@@H]3CCC4=CC(=O)C=C[C@]4(C)[C@@]3(F)[C@@H](O)C[C@@]12C
inactive: [1] | [2] | [3] | [6]

Cc1c(C(C)C)c(=O)n(-c2ccccc2)n1C
not listed: [3] | [6]
inactive: all other assays above

Clc1nnc(Cl)c2ccccc12
not listed: [3] | [6]
inactive: all other assays above

CCCCOC(=O)CC
not listed: [3] | [6]
inactive: all other assays above
